Screens as filed in PubChem BioAssay.
USP30 block: inhibitors of human USP30 deubiquitinase. 47,000 compounds, 5.3% hits. inhibition, % at 25 µM. purified USP30, Ub-rhodamine cleavage fluorescence
USP17 block: inhibitors of human USP17 deubiquitinase. inhibition, % at 50 µM. Ubiquitin carboxyl-terminal hydrolase 17-like protein 5 (Homo sapiens), A8MUK1. purified USP17, Ub-rhodamine cleavage fluorescence, 3 h. 47,000 compounds, 6.5% hits
USP8 block: inhibitors of human USP8 deubiquitinase | inhibition, % at 20 µM | Ubiquitin carboxyl-terminal hydrolase 8 (Homo sapiens), P40818 | purified USP8, Ub-rhodamine cleavage fluorescence, 30 min | AID 1645853, 2021 | 47,000 compounds, 4.2% hits
An asterisk follows results filed as active; x = no result given. Compounds with a hit are over-represented: about 12% of the library has one in this group of screens. Rule as the data show it: active = inhibition above about 30%; inactive = the rest.

SMILES	USP30 block	USP17 block	USP8 block
COc1ccccc1NS(=O)(=O)c1ccc2oc(Nc3ccc4c(c3)CCC4)nc2c1	-52	5	51*
OC(CN1CCN(c2ncccn2)CC1)c1ccc(Cl)cc1 (configuration not stated)	-3	-3	0
C[C@H](Cc1cc2c(cc1O)OCO2)[C@@H](C)Cc1cc2c(cc1O)OCO2	93*	100*	64*
COc1cc(OC)cc(C(=O)NC(C(=O)OCC(=O)c2c[nH]c3ccccc23)C(C)C)c1 (configuration not stated)	-75	-5	0
Cc1c(C(=O)Nc2ccc3c(c2)N(C)C(=O)CO3)oc2ccc(F)cc12	-10	1	16
Cc1cc2nc(C)c(C/C=C/c3ccccc3)c(=O)n2[nH]1	35*	22	-36
Cc1cc(=O)n(CC(=O)NCc2ccc(F)cc2F)c(N2CCCCC2)n1	16	8	24
Cc1c(C)n(CCN(C)C)c2ncnc(NCc3ccccn3)c12	15	-7	-2
CCc1cccc(NC(=O)N2CCC3(C2)Nc2cccnc2NC3=NC(C)(C)C)c1 (configuration not stated)	-251	-42	-24
O=C(CSc1nc2ncc(Cl)cc2[nH]1)Nc1ccc(OCc2ccccc2)cc1	-58	38*	-5
CCOC(=O)N1CCN(C(=O)Cc2csc(NC(=O)c3ccc(=O)[nH]c3)n2)CC1	-41	-7	5
Cc1cc(Oc2coc3cc(OCC(=O)N4CCCCC4)ccc3c2=O)cc(C)c1Cl	-124	15	-33
O=C(Cn1c(=O)n(CCC(=O)NC2CCCC2)c(=O)c2ccccc21)Nc1ccccc1F	19	14	15
COc1ccc2[nH]c3c(=O)n(Cc4cccnc4)cnc3c2c1	24	45*	-1
CC(C)(C)c1cc2n(n1)[C@@H](C(F)F)C[C@@H](C1CCN(C(=O)c3ccccc3F)CC1)N2	-40	-22	-12
Fc1ccc(-c2cn3c4ccccc4n(Cc4ccc(Cl)cc4)c3n2)cc1	-12	46*	62*
CN1CCC(Nc2nnc(-c3nnc(C4CC4)o3)c3ccccc23)CC1	13	6	3
CCCn1c2ccccc2n2c(C(C)=O)c(-c3ccccc3)nc12	17	13	3
Cc1c(C#N)c2ccccc2n1CC(=O)NCC1CCCO1 (configuration not stated)	-30	-7	1
Cc1nccc(C(=O)N2C[C@@H]3OCC(=O)N(CCc4ccccc4)[C@H]3C2)n1	-2	1	3
CC(=O)c1ccc(NC(=O)CCn2c(=O)c3cccn3c3ccccc32)cc1	-245	43*	29
O=C(NC1CCCc2ccccc21)C1CCN(C(=O)c2ccc(F)cc2)CC1 (configuration not stated)	-15	0	-10
Cc1ccc(NC(=O)COc2ccccc2C#N)cc1	7	16	1
O=[N+]([O-])c1ccc(N2CCc3nc(-c4ccccn4)ncc3C2)cc1	77*	70*	-263
c1ccc2sc(-c3cnc(N4CCC5(CC4)OCCO5)nc3)cc2c1	2	1	6
SMILES	USP30 block	USP17 block	USP8 block
COc1ccc(NC(C)=O)cc1S(=O)(=O)Nc1ccccc1Oc1cccc(C)c1	-60	-19	14
Cc1ccccc1NC(=O)N1CC[C@@H]2CN(CCc3ccccc3)S(=O)(=O)[C@@H]2CC1	-24	-14	-6
CC(Sc1nnc(-c2ccccc2F)n1Cc1ccccc1)C(=O)N1CCc2ccccc21 (configuration not stated)	42*	24	17
COc1ccc(C(=O)c2conc2C(C)=O)cc1	-3	1	2
Cc1ccccc1NC(=O)N1CCN(c2cc(-c3ccncc3)[nH]n2)CC1	15	-28	-8
N#Cc1ccc(NC(=O)N2CCC(c3nc4c(nnn4Cc4ccc(F)cc4)c(=O)[nH]3)CC2)cc1	30*	30*	-1
COc1ccc(-c2ocnc2C(=O)Nc2ccc(C)c(F)c2)cc1	x	-2	-2
O=C(COC(=O)c1cc(=O)[nH]c2ccccc12)c1ccc(Cl)cc1	-9	-4	16
CCCN1CCN(c2ncc3c(n2)CCN(Cc2ccccn2)C3)CC1	-102	-46	-82
Cc1cc(C(=O)CN2CCN(Cc3ccc4c(c3)OCO4)CC2)c(C)n1-c1ccc2c(c1)OCO2	-16	55*	21
CSCC[C@H](NC(=O)OC(C)(C)C)C(=O)N1CCC(C(=O)N[C@@H](C)C(=O)Nc2ccc(C(C)C)cc2)CC1	18	x	24
Cc1cc(C(=O)N2CCOCC2)c2cccc(Cl)c2n1	-9	0	-1
NCCC(=O)N1CCN(c2nc(-c3cccnc3)nc3ccc(Cl)cc23)CC1	15	-4	-43
O=C1Nc2cc3c(cc2Sc2ccccc21)OCCO3	60*	67*	-14
COc1ccccc1N=c1oc2cc(O)ccc2cc1C(=O)NC1CCCC1	-182	-24	16
Cc1cccc(-c2nc3c4cnn(-c5ccc(Cl)cc5)c4ncn3n2)c1	10	1	-5
CC1=NOC(C)(CNS(=O)(=O)c2ccc(C)cc2)C1 (configuration not stated)	14	2	17
Cc1cccc(N2CC(c3nnc(NC(=O)c4ccco4)s3)CC2=O)c1 (configuration not stated)	18	14	2
CC1O[C@@H](c2ccc3c(c2O)C(=O)C2=C(C3=O)[C@@]3(O)C(=O)C(O)[C@](C)(O)C[C@@]3(O)C=C2)CC[C@@H]1OC(=O)/C=C/C=C/C=C/[C@@H]1O[C@@](C)(C(=O)O)O[C@H]1C (some centres not stated)	-106	48*	-79
CCCCCn1c(Sc2ccc(C)cc2)nc2c1c(=O)[nH]c(=O)n2C	53*	34*	15
CCc1ccc(NS(=O)(=O)c2ccc(-c3cnc(C)o3)cc2)cc1	6	5	6
O=C(CSc1nnc2ccccn12)Nc1ccc2[nH]c(=O)[nH]c2c1	-123	6	1
CC(=O)c1cccc(NC(=O)CCc2nc3cccnc3n2-c2ccccc2)c1	-30	-8	-6
COc1cc(C(=O)N(Cc2cccc3ccccc23)c2ccccn2)cc(OC)c1OC	0	1	2
COc1cccc2sc(N3CCN(C(=O)C4CCCCC4)CC3)nc12	-4	-2	-9
O=C(O)C1CCC1C(=O)N1CCN(c2ccc(C(F)(F)F)cn2)CC1 (configuration not stated)	3	11	12
CC(C)COc1ccc(C(=O)N/C(=C/c2ccc3c(c2)OCO3)C(=O)O)cc1	37*	x	30
CCOc1ccccc1NC(=O)Cn1c(=O)n(CCCC(=O)NC2CCN(Cc3ccccc3)CC2)c(=O)c2ccccc21	11	0	-38
Cc1ccc(S(=O)(=O)c2c[nH]c3cc(F)ccc3c2=O)cc1F	-7	28	69*
